Several values for one entry are separate records, joined by “and”; a condition that tells them apart may be missing. Equal values may be shown once. More than one record can exist for a structure, and the calls need not agree. Activity calls are given as the source filed them. Rule for the calls: active = hit-call score of the fitted dose curve at least 0.9, where 1 is the maximum; inactive = score below 0.9.
Columns and labels:
[1] = read-out: Pselectin, SELP (gene 6403); assay: BSK_4H_Pselectin: BioMAP Diversity Plus: 4H Assay for Pselectin Biomarker Activity (AID 2283026); details: primary human endothelial cells (HUVEC); actives raise or lower the signal
Summary of the method: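 ELISA of surface P-selectin on HUVEC, 24 h after dosing, with parallel SRB staining (0.1% after 10% TCA fixation, 560 nm) for overt cytotoxicity. Activity fitted in both directions relative to DMSO.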

[2] = BSK_4H_SRB: Viability Assessment in the BioMAP Diversity Plus: 4H Assay (AID 2283027); details: primary human endothelial cells (HUVEC);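 note: cells exposed to compound for 24 h before staining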;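 for AC50: curves fitted both ways versus DMSO so AC50 may be loss or gain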
Summary of the method: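 Cytotoxicity read-out in primary human endothelial cells: after 24 h compound exposure, cells were TCA-fixed (10%), stained with 0.1% SRB and absorbance taken at 560 nm. Values fitted in both directions relative to DMSO.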

[3] = BSK_BE3C_SRB: Viability Assessment in the BioMAP Diversity Plus: BE3C Assay (AID 2283028); details: primary human bronchial epithelial cells;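 for AC50: fitted both ways so AC50 may mark signal gain or loss versus DMSO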
Summary of the method: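 Cytotoxicity read-out: SRB (0.1%) staining of TCA-fixed (10%) human lung bronchial epithelial cells, absorbance 560 nm, 24 h post-dosing. Curves fitted both directions relative to DMSO.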

[4] = read-out: Thrombomodulin, THBD (gene 7056); assay: BSK_3C_Thrombomodulin: BioMAP Diversity Plus: 3C Assay for Thrombomodulin Biomarker Activity (AID 2283029); details: primary human endothelial cells (HUVEC); actives raise or lower the signal
Summary of the method: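 ELISA measurement of thrombomodulin on HUVEC surface 24 h after chemical dosing; activity fitted in both directions relative to DMSO vehicle.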

[5] = read-out: Urokinase-type plasminogen activator receptor (uPAR), PLAUR (gene 5329); assay: BSK_4H_uPAR: BioMAP Diversity Plus: 4H Assay for Urokinase-type plasminogen activator receptor (uPAR) Biomarker Activity (AID 2283030); details: primary human endothelial cells (HUVEC); actives raise or lower the signal
Summary of the method: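 uPAR level read by ELISA on HUVEC cultures (BioMAP 4H) 24 h post-dosing, analyzed for gain or loss relative to DMSO. Parallel SRB staining assessed overt cytotoxicity.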

[6] = read-out: Vascular endothelial growth factor receptor 2 (Homo sapiens) (UniProt P35968); assay: BSK_4H_VEGFRII: BioMAP Diversity Plus: 4H Assay for Vascular endothelial growth factor receptor 2 (VEGFR2) Biomarker Activity (AID 2283031); details: primary human endothelial cells (HUVEC); actives raise or lower the signal;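 for AC50: cell-surface VEGFR2 protein level quantified by ELISA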
Summary of the method: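 Measured by ELISA after 24 h of compound treatment: VEGFR2 on primary human umbilical vein endothelial cells, fitted in both directions relative to DMSO. Parallel cultures received SRB staining (560 nm) for overt cytotoxicity.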

[7] = read-out: Human Leukocyte Antigen - DR isotype (HLADR), HLA-DRA (gene 3122); assay: BSK_BE3C_HLADR: BioMAP Diversity Plus: BE3C Assay for Human Leukocyte Antigen - DR isotype (HLADR) Biomarker Activity (AID 2283032); details: primary human bronchial epithelial cells; actives raise or lower the signal
Summary of the method: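 Cell-surface HLA-DR ELISA readout at 24 h after dosing in the BE3C primary human lung bronchial epithelial system; gain or loss of signal against DMSO, with parallel sulforhodamine B staining of total protein for overt cytotoxicity.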

[8] = read-out: Vascular cell adhesion molecule 1 (VCAM1), VCAM1 (gene 7412); assay: BSK_4H_VCAM1: BioMAP Diversity Plus: 4H Assay for Vascular cell adhesion molecule 1 (VCAM1) Biomarker Activity (AID 2283033); details: primary human endothelial cells (HUVEC); actives raise or lower the signal
Summary of the method: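 VCAM-1 ELISA read 24 h after chemical dosing of HUVEC in the BioMAP 4H system, with gain or loss of signal fitted relative to DMSO. Parallel SRB staining (560 nm) checked overt cytotoxicity.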

[9] = read-out: Interferon-gamma inducible Protein 10 (IP10), CXCL10 (gene 3627); assay: BSK_BE3C_IP10: BioMAP Diversity Plus: BE3C Assay for Interferon-gamma inducible Protein 10 (IP10) Biomarker Activity (AID 2283034); details: primary human bronchial epithelial cells; actives raise or lower the signal
Summary of the method: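 IP-10 quantified by ELISA in human primary bronchial epithelial cell cultures at 24 hours post-dosing. Gain or loss of signal fitted relative to DMSO; parallel SRB staining assessed overt cytotoxicity.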

[10] = read-out: Monokine induced gamma interferon (MIG), CXCL9 (gene 4283); assay: BSK_BE3C_MIG: BioMAP Diversity Plus: BE3C Assay for Monokine induced gamma interferon (MIG) Biomarker Activity (AID 2283035); details: primary human bronchial epithelial cells; actives raise or lower the signal;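 note: MIG protein measured by ELISA in BE3C cultures after 24 h of dosing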
Summary of the method: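 ELISA quantified MIG after 24 h exposure of primary bronchial epithelial cultures, analysed in both directions relative to DMSO. Cytotoxicity tracked in parallel cultures by sulforhodamine B staining.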

Measured: AC50

Cc1ccc([N+](=O)[O-])cc1
inactive: all assays above

CCCCCCCCn1sccc1=O
inactive: [6]
active: [1] 8.69 µM | [2] 21 µM | [3] 12.8 µM | [4] 5.76 µM | [5] 10.5 µM | [7] 7.16 µM | [8] 9.24 µM | [9] 9.14 µM

Clc1ccc(C(c2ccc(Cl)cc2)C(Cl)Cl)cc1
inactive: [3] | [4]
active: [1] 15.1 µM | [2] 29.3 µM | [5] 31.4 µM | [6] 26.1 µM | [7] 30.5 µM | [8] 25 µM | [9] 32.2 µM

Cc1cccc(N)c1N
active: [8] 13.6 µM
not listed: [10]
inactive: all other assays above

C[N+](C)(C)CC1CO1 (stereo not drawn)
not listed: [10]
inactive: all other assays above

CCNS(=O)(=O)C(F)(F)C(F)(F)C(F)(F)C(F)(F)C(F)(F)C(F)(F)C(F)(F)C(F)(F)F
active: [1] 30 µM and 43.4 µM | [2] 45.1 µM and 47.3 µM | [3] 49.7 µM and 50.3 µM | [7] 5.32 µM and 36.7 µM and 30 µM | [8] 19.3 µM and 16.9 µM and 25.2 µM | [9] 13.9 µM and 21.1 µM and 14 µM
inactive: [1] | [2] | [3] | [4] | [5] | [6]

C=CCc1ccc2c(c1)OCO2
not listed: [10]
inactive: all other assays above

OCCCBr
not listed: [5] | [10]
inactive: all other assays above

Cc1ccc(N)cc1
not listed: [5] | [10]
inactive: all other assays above

c1ccc2c(c1)oc1ccccc12
inactive: all assays above

CN(C)C(=O)Nc1ccc(Cl)cc1
inactive: all assays above

Clc1ccc(C(c2ccc(Cl)cc2)C(Cl)(Cl)Cl)cc1
active: [1] 14.9 µM | [2] 30.5 µM | [5] 31 µM | [6] 25.8 µM | [8] 25.9 µM
inactive: [3] | [4] | [7] | [9] | [10]

O=[N+]([O-])c1ccc(Oc2ccc(Cl)cc2Cl)cc1
active: [7] 20 µM
inactive: all other assays above

Cc1cc(N=Nc2ccccc2C)ccc1N
active: [1] 29.1 µM | [2] 5.17 µM | [4] 3 µM | [8] 33.1 µM
inactive: [3] | [6] | [7] | [9]

CCCCOC(=O)c1ccccc1C(=O)OCc1ccccc1
inactive: all assays above

ClC1=C(Cl)C2(Cl)C3C(Cl)C=CC3C1(Cl)C2(Cl)Cl (stereo not drawn)
inactive: [3] | [4]
active: [1] 28.5 µM | [2] 33.4 µM | [6] 20 µM | [7] 26.2 µM | [8] 32.4 µM | [9] 32.3 µM

[O-][Cl+]O
not listed: [6]
inactive: all other assays above

Cc1ccc(N)c(N)c1
active: [2] 4.08 µM | [8] 8.05 µM
inactive: all other assays above

CC(C)COC(=O)c1ccccc1C(=O)OCC(C)C
active: [8] 14.1 µM
inactive: all other assays above

CC(C)(OOC(C)(C)c1ccccc1)c1ccccc1
active: [1] 35.9 µM | [2] 32.3 µM | [6] 37.3 µM | [7] 27.7 µM | [8] 26.4 µM
inactive: [3] | [4] | [5] | [9] | [10]
